Laboratory results reported in ChEMBL document CHEMBL1201862, “PubChem BioAssay data set” (2004).
The whole screen tested about 390,000 compounds, of which about 910 (0.23%) were called active. Inconclusive results (about 5%) are left out. The calls are words filed in the database; no cut-off is given here. Only a selection was taken, and actives are over-represented in it overall.

These compounds were tested against T1, Ubiquitin carboxyl-terminal hydrolase 1 (Homo sapiens) (UniProt O94782) (assay: Inhibitors of USP1/UAF1: Primary Screen.).
T1 sequence (whole entry): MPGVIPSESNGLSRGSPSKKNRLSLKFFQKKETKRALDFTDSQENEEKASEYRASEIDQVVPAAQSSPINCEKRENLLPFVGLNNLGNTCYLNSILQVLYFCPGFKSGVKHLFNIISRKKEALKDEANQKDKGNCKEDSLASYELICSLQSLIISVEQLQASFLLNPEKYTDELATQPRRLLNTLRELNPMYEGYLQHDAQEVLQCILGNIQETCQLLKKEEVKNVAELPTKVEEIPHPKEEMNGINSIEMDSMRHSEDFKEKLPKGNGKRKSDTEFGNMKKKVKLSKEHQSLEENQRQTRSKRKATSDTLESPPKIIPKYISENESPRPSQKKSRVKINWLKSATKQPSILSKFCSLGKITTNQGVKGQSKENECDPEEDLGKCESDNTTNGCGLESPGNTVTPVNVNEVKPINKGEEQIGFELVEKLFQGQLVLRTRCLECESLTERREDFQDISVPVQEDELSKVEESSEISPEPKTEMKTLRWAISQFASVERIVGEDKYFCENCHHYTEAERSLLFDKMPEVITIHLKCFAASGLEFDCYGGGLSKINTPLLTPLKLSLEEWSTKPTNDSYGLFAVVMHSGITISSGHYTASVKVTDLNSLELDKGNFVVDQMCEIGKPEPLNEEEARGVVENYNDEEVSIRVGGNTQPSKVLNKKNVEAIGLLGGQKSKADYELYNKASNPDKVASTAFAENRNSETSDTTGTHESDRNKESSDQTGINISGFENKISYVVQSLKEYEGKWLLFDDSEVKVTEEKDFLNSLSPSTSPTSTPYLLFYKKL
Type: functional

| SMILES | Potency |
| --- | --- |
| CCn1nc(-c2ccccc2)nc2c(=O)n(C)c(=O)nc1-2 | 89.1 µM (active) |
